From PubChem
GDH-TPI counter: inhibits GDH-TPI coupling enzymes, artifact for Mtb FBA screen | GDH-TPI coupled enzyme counterscreen, NADH absorbance | inhibition, % at 4.8 µM | 360,000 tested, 1.2% active; in the data active means inhibition above about 30%;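 further: 0% = DMSO wells and 100% = wells lacking the enzyme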
BH1578 lux ind: inducers of Vibrio cholerae quorum light production without autoinducers; V. cholerae BH1578 lux reporter, luminescence, 6 h; activation, % at 18.7 µM; 350,000 tested, 0.16% active; AID 588436; in the data active means activation mostly above about 9.7%, no sharp cut-off
Mtb BioA inh: inhibitors of Mycobacterium tuberculosis BioA enzyme; purified M. tuberculosis BioA enzyme, plate reader; inhibition, % at 9.99 µM; 360,000 tested, 0.096% active; AID 602481; in the data active means inhibition above about 40%
FBA Mtb inh: inhibitors of M. tuberculosis fructose-bisphosphate aldolase. 360,000 tested, 2.3% active. purified M. tuberculosis FBA, fluorescence read-out. inhibition, % at 1 µM; in the data active means inhibition above about 27%;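 further: 0% = vehicle and 100% = reference inhibitor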
Target sequence (P9WQA3 whole entry, looked up): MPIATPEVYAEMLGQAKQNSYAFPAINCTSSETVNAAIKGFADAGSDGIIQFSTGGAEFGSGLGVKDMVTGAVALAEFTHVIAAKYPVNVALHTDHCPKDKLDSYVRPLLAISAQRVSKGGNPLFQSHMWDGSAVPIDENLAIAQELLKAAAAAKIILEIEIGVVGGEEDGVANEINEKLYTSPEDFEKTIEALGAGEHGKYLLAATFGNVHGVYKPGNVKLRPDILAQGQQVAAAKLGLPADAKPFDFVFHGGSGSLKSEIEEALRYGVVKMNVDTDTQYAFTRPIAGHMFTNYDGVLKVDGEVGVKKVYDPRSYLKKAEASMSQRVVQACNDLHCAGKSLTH
* hit, by the source's call; i = inactive; · = no result given; + = active, no number. In the library only some 3% were active in any assay of this set; here they are far more common.

SMILES	GDH-TPI counter	BH1578 lux ind	Mtb BioA inh	FBA Mtb inh
O=C(O)c1cccc(C(=O)c2cccc(C(=O)O)c2)c1	1.9	2.0	-1.1	-0.9
N[C@@H](Cc1ccc(N(CCCl)CCCl)cc1)C(=O)O	32.6*	-0.5	-3.3	5.3
COc1ccc(-c2ccc3c(c2)[C@H]2[C@H](CCN2S(=O)(=O)c2ccc(OC)cc2)[C@@H](CO)N3)cc1	·	·	0.3	·
O=C(O)c1cc(-c2cc(C(=O)O)c3ccccc3n2)ccc1O	33.5*	0.8	-2.3	9.3
Oc1ccc(/C=N/Nc2ncnc3nc[nH]c23)cc1	74.0*	-3.7	-0.8	-0.7
CC(C)(NO)/C(=N\O)c1ccccc1	-6.0	i	-3.2	53.8*
COC(=O)Cn1c(=NC(=O)c2ccc(OC)cc2)sc2cc(OC)ccc21	36.1*	i	·	10.8
CN(C)c1ccc(C#Cc2ccc3cc(CCCO)oc(=O)c3c2)cc1	27.7	1.7	-2.3	6.4
O=C(c1cc2c(ccc3ccccc32)o1)N1CCCCC1	10.4	-0.5	0.9	-1.4
Cc1cc(C)cc(-n2c(C)cc(/C=N/NC(=O)c3ccncc3)c2C)c1	15.6	-0.4	-0.2	-4.8
CC(=O)N1CCCCN2[C@H](C1)[C@@H](c1ccc(C#Cc3ccccc3F)cc1)[C@@H]2CO	·	·	4.8	·
S=c1[nH]nc(Cc2cccs2)n1-c1ccccc1Cl	7.3	-0.3	·	1.9
Cc1c(Br)c([N+](=O)[O-])nn1C(C)C(=O)Nc1ccc2c(c1)OCO2 (configuration not stated)	14.0	55.2*	0.2	0.9
COCCNC(=O)C[C@@H]1CC[C@H]2[C@@H](COC[C@H](O)CN2S(=O)(=O)c2ccccc2F)O1	·	·	-0.5	·
O=C(Nc1ccc2c(c1)OCO2)N[C@@H]1C=C[C@@H](CC(=O)N2CCN(c3ccccc3)CC2)O[C@H]1CO	·	·	-2.6	·
COC(=O)C[C@H]1C[C@H]2c3cc(NC(=O)CC4CC4)ccc3O[C@H]2[C@@H](CO)O1	·	·	1.4	·
CCN1C(=O)[C@@H]2C(C(=O)c3cnccn3)=NN[C@@H]2C1=O	32.4*	i	-1.6	-0.8
COc1ccc(C2=NCCn3cccc32)c(OC)c1	49.4*	-0.2	1.2	-1.3
COC(=O)c1ccc(C(=O)OC)c(NC(=O)Oc2ccccc2)c1	5.2	-1.0	-1.9	154.5*
CC(=O)NC(c1cc(Cl)c2ccccc2c1O)C(C)C (configuration not stated)	7.8	i	-0.8	7.5
COc1ccc(-c2nc(C#N)c(N3CCC(C(N)=O)CC3)o2)cc1	16.2	i	·	+
COc1ccc(/C=C/C(=O)NCCN2CCOCC2)cc1OC	1.3	i	·	9.8
O=C1N=C(N2CCN(c3ccccc3)CC2)S/C1=C/c1ccco1	34.0*	-0.3	30.1	-1.4
COC(=O)Cc1[nH]n(-c2nc3ccccc3s2)c(=O)c1C(C)=O	-2.8	+	-3.1	7.4
COc1ccc(NC(=O)Nc2ccc3c(c2)C(=O)N([C@@H](C)CO)C[C@@H](C)[C@@H](CN(C)C(=O)C2CCCCC2)OCCCC[C@@H](C)O3)cc1	·	·	0.1	·
SMILES	GDH-TPI counter	BH1578 lux ind	Mtb BioA inh	FBA Mtb inh
CCCCOC(=O)c1cc(-c2ccc(/C=N/n3cnnc3)o2)ccc1Cl	31.5*	i	0.0	0.8
Cc1ccc(S(=O)(=O)Nc2ccc3c(c2)C(=O)N([C@@H](C)CO)C[C@@H](C)[C@H](CN(C)C(=O)c2ccncc2)OCCCC[C@H](C)O3)cc1	·	·	-0.6	·
CC(=O)/C(N=Nc1ccc(-n2ccc(C(F)(F)F)n2)cc1)=C(\C)O	35.2*	-1.0	-2.0	-1.3
CCOC(=O)c1nn(-c2ccccc2)c(C(=O)OCC)c1N	19.2	i	0.2	+
Nc1ccc(/C=C/C(=O)c2cccs2)cc1	19.6	-0.6	·	-12.3
O=C1C(=O)N(Cc2cccnc2)C(c2ccccn2)/C1=C(/O)c1ccc(F)cc1 (configuration not stated)	18.0	2.0	1.6	4.5
CCCC(=O)Nc1ccc2c(c1)C(=O)N(C)C[C@H](OC)[C@@H](C)CN(CC1CCCC1)[C@@H](C)CO2	·	·	4.6	·
CCOc1cc(C(=S)N2CCOCC2)ccc1OC(=O)/C=C/c1ccc(OC)c(OC)c1	37.5*	2.4	-1.1	0.9
C[C@@H]1CN([C@H](C)CO)C(=O)c2cc(NS(=O)(=O)c3ccc(Cl)cc3)ccc2O[C@H]1CN(C)Cc1ccncc1	·	·	0.5	·
CCCC[N+](CC#CCO)(CC#Cc1ccccc1)CCCC	-17.1	-0.4	·	2.9
O=C(/C=C/c1ccccc1)Nc1ccc2c(c1)C(=O)NC2=O	26.1	-0.4	-5.5	11.8
CC(C)C#Cc1ccc2c(c1)O[C@H](CN(C)Cc1ccccc1)[C@H](C)CN([C@H](C)CO)S2(=O)=O	·	·	0.4	·
C[C@H]1CN([C@@H](C)CO)C(=O)c2cc(C#CCN(C)C)cnc2O[C@H]1CN(C)Cc1cccc(F)c1	·	·	-0.4	·
Clc1ccc(/C=N/Nc2ncnc3nc[nH]c23)cc1	19.9	-2.0	1.7	-2.1
COc1ccccc1C=NNC(=O)NN=Cc1ccccc1OC	31.5*	i	0.5	-1.6
COc1ccc(NC(=O)Nc2ccc3c(c2)CC(=O)N([C@H](C)CO)C[C@@H](C)[C@H](CN(C)CC2CCCCC2)O3)cc1	·	·	-2.1	·
CCCc1nc2ccccc2c(=O)n1/N=C/c1ccc(O)cc1O	30.7*	-0.2	0.5	-0.2
COc1cc(C)c(/C=C/C(C)=C/C=C/C(C)=C/C(=O)O)c(C)c1C	60.6*	-0.5	3.8	-1.2
O=C(N/N=C/c1ccc(-c2ccccc2)o1)c1ccccc1O	29.1	-3.2	·	-1.4
COc1ccc(/C=C/C(=O)c2c(O)ccc3c(C)cc(=O)oc23)cc1	37.5*	0.7	·	-1.6
COc1ccc(/C=C/C(=O)O/N=C(\N)c2ccccn2)cc1OC	44.5*	i	-2.5	4.0
COc1ccccc1NS(=O)(=O)c1ccc(N/N=C/c2ccccc2OCC(=O)O)c([N+](=O)[O-])c1	34.9*	0.6	-0.1	-5.6
CN(C(=O)c1cc2c(=O)n3ccccc3nc2n1C)C1CCCCC1	18.6	-1.6	-6.6	+
CCCC1C(C#N)=C(N)Oc2cc(C)n(C)c(=O)c21 (configuration not stated)	9.2	-0.4	-1.6	114.4*
Cc1cccn2c(=O)c3cc(C(=O)NCCN4CCOCC4)c(=N)n(Cc4ccc(F)cc4)c3nc12	7.0	-0.2	23.0	155.8*
SMILES	GDH-TPI counter	BH1578 lux ind	Mtb BioA inh	FBA Mtb inh
C/C=C/c1cnc2c(c1)C(=O)N([C@@H](C)CO)C[C@H](C)[C@H](CN(C)S(=O)(=O)c1ccccc1F)O2	·	·	3.2	·
CCOC(=O)CN1N=C(/C=C/c2ccc(OCC)cc2)CCC1=O	34.3*	i	·	-5.6
Clc1ccc(C2=CC(c3ccco3)n3ncnc3N2)cc1 (configuration not stated)	30.4	i	-34.3	37.6*
Cc1ccc2nc(-c3ccc(F)cc3)c(Cc3cccc(Cl)c3)n2c1	·	·	-2.5	6.9
COc1ccc(C=C2NC(=O)NC2=O)cc1O	43.1*	i	-0.3	-1.9
O=c1c2ccccc2nc(N/N=C/c2c(O)ccc3ccccc23)n1O	25.4	i	-0.2	2.3
Cc1cc(C#Cc2c(-c3ccccc3)n(C)c3ccccc23)ccc1F	15.9	i	-2.7	26.9*
